# Vaccinia mCherry – vaccinia inhibition (mCherry reporter) | Vaccinia virus mCherry reporter infection, fluorescence | Potency, µM (series often up to 36.5 µM), hits mostly inhibitors | 310,000 tested, 0.63% active | AID 720579; calls by dose curve; tested in A549 cells; also: nearly all actives have a fitted effect of over 35% in size
# VACV Venus inh – inhibitors of vaccinia virus (Venus reporter). Vaccinia virus Venus reporter expression, fluorescence. Potency, µM (series often up to 36.5 µM), most hits filed as inhibitors. 330,000 tested, 0.46% active. AID 720580; calls by dose curve; tested in A549 cells; also: nearly all actives have a fitted effect of over 30% in size
# AmpC inh detg – inhibitors of E. coli AmpC beta-lactamase with detergent | P00811 | AmpC hydrolysis of nitrocefin, absorbance 480 nm, 0.01% Triton | Potency, µM (titrated, usually from 114 µM), hits mostly inhibitors | 370,000 tested, 0.041% active | AID 485294; also: nearly all actives have a fitted effect of over 25% in size
# Target sequence (P00811 whole entry, looked up): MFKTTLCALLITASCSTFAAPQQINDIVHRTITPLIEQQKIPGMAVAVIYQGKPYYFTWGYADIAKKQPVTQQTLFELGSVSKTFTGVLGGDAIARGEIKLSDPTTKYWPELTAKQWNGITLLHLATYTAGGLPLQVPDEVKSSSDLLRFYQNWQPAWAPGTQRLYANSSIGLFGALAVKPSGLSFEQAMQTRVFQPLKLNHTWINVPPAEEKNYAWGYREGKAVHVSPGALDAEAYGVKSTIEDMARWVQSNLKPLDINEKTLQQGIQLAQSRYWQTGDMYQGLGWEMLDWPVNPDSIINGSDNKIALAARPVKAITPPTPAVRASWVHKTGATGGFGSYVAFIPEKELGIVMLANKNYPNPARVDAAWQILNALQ
#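 AmpC (5.3 nM in the dispensed reagent) in 20 mM phosphate pH 7.0 with 0.01% (detergent screen) or 0.0001% Triton X-100 was preincubated with compounds for 15 min at room temperature. Nitrocefin was then added from an 800 uM solution, and hydrolysis was followed at 480 nm.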
# AmpC inh no detg – AmpC beta-lactamase inhibition without detergent; Potency, µM (highest dose often 57.1 µM), actives largely listed as inhibitors; AmpC nitrocefin hydrolysis, absorbance 480 nm, 0.0001% Triton; 330,000 tested, 0.52% active; P00811; AID 485341; also: nearly all actives have a fitted effect of over 20% in size
#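 20 mM phosphate pH 7.0 + 0.01% (detergent screen) or 0.0001% Triton X-100; 5.3 nM AmpC reagent; cpd preinc 15 min RT; nitrocefin (800 uM stock) to start; A480 q20 s × 4 min; Activity was normalised to no-enzyme and no-compound control wells.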
# A number is an active result; i = inactive; ? = inconclusive; nt = no result given. A selection: hits, their analogues and other compounds. The true share with any hit is near 1.1%. Unless noted, calls follow the shape of the dose curve; as a rule, active = well fitted curve in the direction sought with a large enough effect; inconclusive = small, poorly fitted or top-dose-only effect, or another doubt; inactive = no such curve, though single readings can be large; an effect the other way counts as inactive or inconclusive.
SMILES,Vaccinia mCherry,VACV Venus inh,AmpC inh detg,AmpC inh no detg
C=CC(C)(C)c1c2occc2c(O)c2ccc(=O)oc12,i,i,nt,i
COc1ccc(-c2nc3c(C(=O)NCCN(C)C)cccc3c3ccccc23)cc1,i,?,nt,nt
O=C(CCCOC(=O)c1ccc(O)cc1O)c1ccccc1,nt,nt,i,i
O=C(NC(=S)Nc1ccc2c(c1)OCCO2)c1ccc(F)cc1Cl,nt,nt,79µM,i
COc1cccc(Nc2nc(C(N)CCc3ccccc3)cs2)n1 (stereo unspecified),i,i,nt,nt
O=C(NC(c1ccccc1)c1ccc2ccccc2n1)C1CCN(CCOc2ccc(Cl)cc2)CC1 (stereo unspecified),?,10µM,nt,nt
Cc1cc(NC(=O)Cc2ccccc2)nc2c1c(=O)oc1ccccc12,i,i,?,6.3µM
NC(CC(=O)O)C1CCCCC1 (stereo unspecified),nt,nt,?,i
Cc1cccc(CC(=O)Nc2cc(C)c3c(=O)oc4ccccc4c3n2)c1,i,i,?,i
COc1cccc2nc3c(C(=O)NCCN(C)C)cccc3cc12,3.5µM,4.5µM,nt,nt
Cc1cc(NC(=O)c2sc(Nc3cccc(C(F)(F)F)c3)nc2N)no1,nt,nt,?,i
NC(Cc1ccc(F)cc1)c1csc(Nc2cnccn2)n1 (stereo unspecified),10µM,11µM,nt,nt
CSc1nnc(CCNC(=O)/C=C/c2cccc(F)c2)n1-c1ccc(F)cc1,i,i,nt,nt
COC(=O)c1c(OCc2ccccn2)cc(=O)n2c1CCN(Cc1cccc(C(F)(F)F)c1)CC2,i,i,nt,nt
COc1ccc(C(=O)NCCN(C)C)c2nc3ccccc3cc12,1µM,6.3µM,nt,nt
O=C1NC(=S)SC1=Cc1ccccc1Cl,i,i,nt,nt
C1CCC(C(CC2CCCCN2)C2CCCCC2)CC1 (stereo unspecified),11µM,13µM,i,i
CCC1(C2CCN(C(=O)c3ccc(C)cc3C)CC2)NC(=O)N(CCc2scnc2C)C1=O (stereo unspecified),i,i,nt,nt
NC(CCc1ccccc1)c1csc(Nc2cnccn2)n1 (stereo unspecified),10µM,?,nt,nt
COc1[nH]c(/N=C/c2ccco2)c(C#N)c1C#N,i,i,nt,nt
Cc1ccc(C2C(/C=C3/SC(=S)NC3=O)=C(c3cccs3)Oc3ccccc32)cc1 (stereo unspecified),i,i,i,6.3µM
NC(Cc1ccc(Cl)cc1)c1csc(Nc2ccccn2)n1 (stereo unspecified),i,?,nt,nt
Cc1cc(C)n(-c2ccc(C(=O)NCC3Cc4cc(-c5cnccn5)ccc4O3)cc2)n1 (stereo unspecified),i,i,nt,nt
COc1cc(CN2CCC(C(=O)NC(c3ccc(F)cc3)c3ccc4ccccc4n3)CC2)cc(OC)c1 (stereo unspecified),?,14µM,nt,nt
COc1cccc(-n2nc(C#N)c(Cl)cc2=O)c1,?,18µM,i,i
SMILES,Vaccinia mCherry,VACV Venus inh,AmpC inh detg,AmpC inh no detg
CN(C)CCNC(=O)c1cccc2nc3c(ccc4ccccc43)nc12,?,11µM,nt,nt
C=CC(C)(C)c1c(O)c(CC=C(C)C)c(O)c2c(=O)c3ccc(O)c(O)c3oc12,8.9µM,?,nt,nt
O=C(C[n+]1cc(Br)cc(Br)c1)c1ccc2c(c1)CCCC2,i,i,nt,nt
COc1ccc(C(=O)NCC(=O)NC2=NCCS2)cc1,i,i,?,35µM
Cc1cc(NC(=O)c2sc(Nc3ccc(F)c(Cl)c3)nc2N)no1,i,i,i,20µM
CCN(CC)c1ccc(/C=C/C2=C3C=CC=CC3NC=C2)cc1 (stereo unspecified),i,i,nt,nt
CC(C)C(NS(C)(=O)=O)c1nnc2n1CCN(Cc1ccc(Cl)cc1)CC2 (stereo unspecified),i,i,nt,nt
COc1ccc(-c2ccc(C(=O)N3CCc4c(cnc(C)c4CNS(=O)(=O)N(C)C)C3)o2)cc1,i,i,nt,nt
Cc1ccc(S(=O)(=O)NNC(=O)c2ccc(C(=O)N(c3ccccc3)c3ccccc3)cc2)cc1,i,i,nt,nt
Cc1ccc(C(=O)NC(=S)Nc2ccc3c(c2)OCCO3)c(C)c1,nt,i,i,i
O=C(NC(c1ccc(F)cc1)c1ccc2ccccc2n1)C1CCN(CCOc2ccc(F)cc2)CC1 (stereo unspecified),11µM,10µM,nt,nt
Cc1ccc2nc(SCC(=O)N3CCC4(CC3)CC4C(=O)Nc3ccc(F)c(F)c3)[nH]c2c1 (stereo unspecified),i,i,nt,nt
COc1cccc(CN2C(=O)NC(C)(C3CCN(Cc4cc(F)cc(F)c4)CC3)C2=O)c1OC (stereo unspecified),i,i,nt,nt
COC(=O)CC1C(=O)NCCN1C(=O)CN1Cc2ccccc2OC(c2ccccc2)C1 (stereo unspecified),i,i,nt,nt

# Bioassay records (PubChem BioAssay)
